# Source: PubChem BioAssay (NCI)
# The panel holds about 83,000 compounds, 20% with a hit somewhere; the sample as a whole holds those more often.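 Growth was measured after 48 h exposure to one concentration of compound in 96-well plates. Values under 10 count as active.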 Values without a mark were called inactive. Calls of active or inactive are those of the source.
# Experiments:
# Experiment in all cases: NCI-60 one-dose screen, 48 h (100 = growth as untreated, 0 = no growth, -100 = all killed)
# HCT-15 colon = details: 10 µM unless noted
# HT29 colon = details: 10 µM unless noted
# SNB-75 CNS = details: 10 µM unless noted
# SNB-19 CNS = details: 10 µM unless noted
# U251 CNS = details: 10 µM unless noted
# PC-3 prostate = details: 10 µM unless noted
# SK-MEL-5 melanoma = details: 10 µM unless noted
# UACC-62 melanoma = details: 10 µM unless noted
# LOX IMVI melanoma = details: 10 µM unless noted
# SK-MEL-28 melanoma = details: 10 µM unless noted
# SK-MEL-2 melanoma = details: 10 µM unless noted
# EKVX NSCLC = details: 10 µM
# SN12C renal = details: 10 µM unless noted
# UO-31 renal = details: 10 µM unless noted
# TK-10 renal = details: 10 µM unless noted
# ACHN renal = details: 10 µM unless noted
# CAKI-1 renal = details: 10 µM unless noted
# A498 renal = details: 10 µM unless noted
# CCRF-CEM leukemia = details: 10 µM
# MOLT-4 leukemia = details: 10 µM unless noted
Structure (SMILES),growth (HCT-15 colon),growth (HT29 colon),growth (SNB-75 CNS),growth (SNB-19 CNS),growth (U251 CNS),growth (PC-3 prostate),growth (SK-MEL-5 melanoma),growth (UACC-62 melanoma),growth (LOX IMVI melanoma),growth (SK-MEL-28 melanoma),growth (SK-MEL-2 melanoma),growth (EKVX NSCLC),growth (SN12C renal),growth (UO-31 renal),growth (TK-10 renal),growth (ACHN renal),growth (CAKI-1 renal),growth (A498 renal),growth (CCRF-CEM leukemia),growth (MOLT-4 leukemia)
COc1ccc(C(=O)CN2C(=O)NC(c3ccccc3)(c3ccccc3)C2=O)cc1,99.5%,100%,86.7%,102%,101%,95%,99.7%,99.4%,98%,103%,99.6%,98.9%,101%,71.2%,117%,104%,93.6%,70.5%,94.8%,–
COc1ccc(-c2cc(C#N)c(NNC(C)=O)[nH]2)cc1,117%,105%,119%,125%,102%,115%,105%,103%,103%,115%,102%,112%,113%,96.2%,95.7%,103%,107%,123%,-0.558% (active),46%
C/C=C(/C)C(=O)OC1C=C(CO)C(=O)C(OC(=O)C(C)(O)C(C)Cl)C1C(C)C (stereo not given),-20.7% (active),-32.5% (active),20%,-1.69% (active),-50% (active),-24.8% (active),-93% (active),-77% (active),-75.4% (active),-48.9% (active),-23.5% (active),-15% (active),-35.4% (active),-96.5% (active),-17.4% (active),-96.7% (active),-44.5% (active),-74.6% (active),1.18% (active),0.566% (active)
CC1(c2ccc(Br)cc2)NC(=O)NC1=O (stereo not given),106%,106%,99.3%,105%,97.2%,103%,104%,101%,100%,112%,122%,109%,100%,94.9%,106%,104%,97.8%,99.5%,–,–
CCOC(=O)C1=C(C(F)(F)F)NC(=O)NC1CN1C(=O)c2ccccc2C1=O (stereo not given),123%,113%,98.4%,111%,107%,92%,111%,92.9%,111%,113%,109%,104%,104%,102%,122%,120%,114%,118%,-21.1% (active),70.5%
CCn1cc(C(=O)O)c(=O)c2cc(F)c(N3CCN(S(=O)(=O)c4ccc(Cl)cc4)CC3)cc21,15.7%,7.87% (active),41.8%,20.6%,12%,25.3%,26.6%,21.5%,19.9%,44.6%,43.8%,78.1%,11.6%,51.1%,53.6%,28.7%,43.6%,-6.18% (active),-0.845% (active),23.6%
FC(F)(F)c1cccc(-c2[nH]ncc2-c2nnnn2-c2ccccc2)c1,35.6%,15.1%,47.5%,50.8%,30.1%,44%,20.8%,36.9%,44.8%,60.8%,78.3%,52.6%,65.5%,72.4%,65.5%,68.6%,69.4%,43.4%,53.5%,27.1%
Cc1ncc(C(=O)Nc2ccc(CN3CCN(C)CC3)c(C(F)(F)F)c2)cc1C#Cc1c(N)ncc2ccc(F)cc12,-93.2% (active),-87.4% (active),-3.33% (active),-99.6% (active),-88.3% (active),-83.6% (active),-70.2% (active),-28.7% (active),-74.2% (active),-85.8% (active),0.14% (active),-7.75% (active),19.1%,6.12% (active),-89.2% (active),-15.8% (active),20.8%,-65.1% (active),-47.6% (active),-57.9% (active)
Cc1c(C(N)=O)sc2c1c(=O)n(Cc1ccccc1)c1nnc(S(C)(=O)=O)n21,96.1%,88.2%,94.4%,93.2%,98.7%,47.8%,74.8%,78.1%,81.2%,96.2%,80.6%,98%,80.3%,85.6%,93.1%,100%,86.5%,95.5%,–,–
Cc1ccc(C(C)C)c(OCc2ccc(C(=O)N/N=C/c3cccc(O)c3O)cc2)c1,13.4%,39.6%,44.7%,45.6%,28.3%,39.4%,38.6%,30.8%,-12.3% (active),42.8%,71.5%,49.1%,35%,16.1%,74%,12.8%,31.6%,90.2%,6.92% (active),7.88% (active)
N=c1c2c(=O)n3c(nc2nc2sc4ccc(Cl)cc4n12)-c1ccccc1Sc1ccccc1-3,13.6%,26.8%,18.6%,30.5%,24.7%,11.2%,-2.17% (active),-26% (active),24.2%,29.3%,7.77% (active),9.46% (active),21.4%,-5.37% (active),47%,14.7%,6.62% (active),47.1%,12.5%,8.17% (active)
CC(=O)NNC(=O)c1sc(NC(C)=O)nc1C,95.7%,87.3%,99.2%,92.4%,102%,90.8%,103%,91.9%,94.4%,95.9%,35.3%,115%,99.4%,89.1%,95.2%,106%,115%,100%,88.1%,94.1%
COc1cccc2c1nc1cccc(OC)c1[n+]2[O-],47.4%,53.9%,58.3%,46.9%,46.6%,73.2%,62%,39.6%,31.9%,103%,35.6%,57.8%,43.7%,-0.522% (active),75.8%,2.52% (active),52.8%,65.4%,3.09% (active),-1.14% (active)
COC(=O)c1ccc2[nH]c(O)c(C(=Nc3ccc(N(C)C(=O)CN4CCN(C)CC4)cc3)c3ccc(CCO)cc3)c2c1,82.1%,43.8%,18.1%,31.4%,31.3%,56.4%,50%,73.7%,37.5%,38.3%,34.9%,85.5%,27.8%,72.2%,65.2%,74.1%,33.1%,45.6%,15.5%,21.4%
NC(=O)c1c(Nc2ccccc2)nn2cc(-c3nc4ccccc4s3)c(N)nc12,101%,103%,88.9%,92.7%,101%,91.4%,97.3%,97.3%,94%,113%,100%,89.5%,95.5%,81.3%,124%,96.3%,86.2%,92.5%,99.2%,93.3%
Cc1ccnc2c(NC(C)CCCN)cc(O)c(O)c12 (stereo not given),121%,60%,105%,102%,83.1%,91.6%,95.9%,105%,60.7%,115%,91.9%,93.8%,27.2%,83.7%,109%,99.5%,89.3%,93.5%,39.6%,54.1%
